Each structure is given as a SMILES string. Hit rate of the full screen: of about 1,400 compounds, about 1,000 (71%) were called active. So high a share suggests a set chosen from earlier hits. These entries were drawn from the full list. Measured potencies and affinities stand elsewhere. Unmarked numbers belong to inactive results. How the calls were made is not given here.

The nature of this assay: blockers of HIV-1 envelope-mediated cell-cell fusion – cherry-pick, dose response (AID 652057). Particulars: HeLa-JRFL Env/CEM21 cell fusion, luciferase; series mostly up to 35 µM; activity change, negative = inhibition: at the top concentration.
For `O=C(c1ccccc1)N1CCC(c2nc(-c3ccc(S(=O)(=O)NCC4CCCO4)cc3)no2)CC1` (stereo not given), the “activity change, negative = inhibition” value is -19.1%.

As for `C[C@@H]1CN([C@H](C)CO)C(=O)c2c(c3ccccc3n2C)-c2ccccc2CO[C@@H]1CN(C)S(=O)(=O)c1cccc(F)c1`, the “activity change, negative = inhibition” value was 247% [at 18 µM].

On to `C[C@@H]1CN([C@@H](C)CO)C(=O)c2cccc(NC(=O)c3ccc(-c4nccs4)cc3)c2O[C@H]1CN(C)CC1CC1`, for which the “activity change, negative = inhibition” value is -19.5%.

For `CCn1ncc(C2=NOC(C(=O)Nc3ccc(C)cc3)C2)c1C` (stereo not given), the “activity change, negative = inhibition” value is -4.06%.

On to `C[C@H]1CN([C@@H](C)CO)C(=O)Cc2cc(N(C)C)ccc2O[C@H]1CN(C)CC1CC1`, for which the “activity change, negative = inhibition” value was -11.9%.

For the molecule `Cc1ccc2c(c1)C(=C(C#N)C#N)CCN2`, the “activity change, negative = inhibition” value is -11.9%.

In the case of `O=C(Nc1ccc(N2CCN(C(=O)c3ccccc3)CC2)c(Cl)c1)c1cccnc1`, the “activity change, negative = inhibition” value was -1.86% [at 16 µM].

On to `CCCNC(=O)C[C@@H]1C[C@@H]2c3cc(NC(=O)Cc4ccncc4)ccc3O[C@@H]2[C@@H](CO)O1`, for which the “activity change, negative = inhibition” value was 13.7% [at 30 µM].

As for `C[C@H](CO)N1C[C@H](C)[C@@H](CN(C)C(=O)NC2CCCCC2)Oc2c(cccc2N(C)C)C1=O`, the “activity change, negative = inhibition” value is -0.366%.

In the case of `CCCNC(=O)C[C@@H]1C[C@H]2c3cc(NC(=O)c4cccnc4)ccc3O[C@H]2[C@H](CO)O1`, the “activity change, negative = inhibition” value is 51.2%.

Consider `COc1ccc(CN(C)C[C@@H]2Oc3ccc(NC(=O)Nc4ccc(OC)cc4)cc3C(=O)N([C@H](C)CO)C[C@@H]2C)cc1`, for which the “activity change, negative = inhibition” value is -26%.

With `C[C@@H]1CN([C@@H](C)CO)C(=O)c2cc(NC(=O)c3ccccc3)ccc2O[C@@H](C)CCCCO[C@H]1CN(C)Cc1ccc(C(=O)O)cc1`, the “activity change, negative = inhibition” value is -13.2%.

In the case of `C[C@@H]1CCCCO[C@H](CN(C)C)[C@H](C)CN([C@@H](C)CO)C(=O)c2cc(NS(=O)(=O)c3cn(C)cn3)ccc2O1`, the “activity change, negative = inhibition” value was 31.6%.

Take `CNC[C@H]1Oc2c(NC(=O)Nc3ccc(C(F)(F)F)cc3)cccc2C(=O)N([C@@H](C)CO)C[C@H]1C`: the “activity change, negative = inhibition” value is 63.2%.

As for `O=C(N[C@@H]1CC[C@H](CCNS(=O)(=O)c2ccc(F)cc2)O[C@@H]1CO)C1CC1`, the “activity change, negative = inhibition” value is 1.98%.

`O=C(COC(=O)c1cc(S(=O)(=O)N2CCOCC2)ccc1O)NCc1ccc2c(c1)OCO2`: the “activity change, negative = inhibition” value is -22%.

Regarding `CC(C)CNS(=O)(=O)c1ccc(CCC(=O)N2CCN(Cc3ccc4c(c3)OCO4)CC2)cc1`, the “activity change, negative = inhibition” value is -33.2%.

Take `C[C@H]1NC(=O)[C@@]2(C)[C@H](c3ccccc3)[C@H]3COc4ccccc4[C@@H]3N2C1=O`: the “activity change, negative = inhibition” value is -5.75%.

Regarding `COCC(=O)N1C[C@@H](C)[C@H](OC)CN(C)C(=O)c2ccc(NC(=O)c3ccc(OC)cc3)cc2OC[C@@H]1C`, the “activity change, negative = inhibition” value is 0.438%.

With `Nc1c(S(=O)(=O)c2ccccc2)cnc2c(-c3ccc(F)cc3)cnn12`, the “activity change, negative = inhibition” value was 167%.

Take `Cc1cc(Cl)ccc1OCC(=O)NNC(=O)C1CSC2(C)CCC(=O)N12` (stereo not given): the “activity change, negative = inhibition” value is -4.03%.

As for `O=C(Nc1cccc(F)c1)c1cc(S(=O)(=O)N2CCC(C(=O)O)CC2)ccc1F`, the “activity change, negative = inhibition” value is 9.32%.

In the case of `Nc1nc2c(ncn2[C@@H]2O[C@H](C(=O)NCC(c3ccccc3)c3ccccc3)[C@@H](O)[C@H]2O)c(=O)[nH]1`, the “activity change, negative = inhibition” value is -7.59%.

For `CCc1cc2c(NCc3ccco3)ncnc2s1`, the “activity change, negative = inhibition” value is -10.4%.

Regarding `Nc1ncn([C@H]2C[C@H](O)[C@@H](CO)O2)c(=O)n1`, the “activity change, negative = inhibition” value was 12.8%.

As for `N#C[C@H]1[C@@H](c2ccccc2/C=C/c2ccccc2)[C@@H](CO)N1S(=O)(=O)c1cccc(F)c1`, the “activity change, negative = inhibition” value was -24%.

With `O=C(Nc1ccc(CN2CCS(=O)(=O)CC2)cc1)c1ccc(C(F)(F)F)cc1`, the “activity change, negative = inhibition” value is -17.9%.

Turning to `Cc1ccc(-n2nnnc2-c2cnn(-c3ccc(F)cc3)c2C(F)(F)F)cc1`, the “activity change, negative = inhibition” value is -20.2%.

With `Cc1cccc(C)c1NC(=O)CCCSc1nnc(-c2ccc(Cl)cc2)n1-c1ccccc1`, the “activity change, negative = inhibition” value was -36.5%.

Take `Cn1c(SCc2nc(-c3ccc(Cl)cc3)no2)nnc1-c1cccs1`: the “activity change, negative = inhibition” value was -26.3%.

For the molecule `COc1ccc(-c2c(C)nn3c(C(F)(F)F)cc(C)nc23)cc1`, the “activity change, negative = inhibition” value was -9.71%.

Consider `O=C(CN1CCN(Cc2ccc(Cl)cc2)C1=O)NCCCN1CCN(c2ccc(F)cc2)CC1`, for which the “activity change, negative = inhibition” value is -19.3%.

Take `C[C@H]1CN([C@@H](C)CO)C(=O)c2cccc(NC(=O)C3CCCCC3)c2O[C@H]1CN(C)S(C)(=O)=O`: the “activity change, negative = inhibition” value was 12.7%.

As for `COCC(=O)N(C)C[C@H]1Oc2ncc(Br)cc2C(=O)N([C@H](C)CO)C[C@H]1C`, the “activity change, negative = inhibition” value is 2.66%.

Take `CCCNC(=O)N1[C@H](C#N)[C@H](c2ccc(-c3ccc(C(=O)N(C)C)cc3)cc2)[C@@H]1CO`: the “activity change, negative = inhibition” value was -34.4%.

Turning to `COc1ccccc1C#Cc1ccc([C@H]2[C@H](C#N)N(C(=O)C3CCCC3)[C@H]2CO)cc1`, the “activity change, negative = inhibition” value was -0.57%.

Turning to `N#C[C@@H]1[C@H](c2ccc(-c3cccc(F)c3)cc2)[C@H](CO)N1C(=O)c1cccnc1`, the “activity change, negative = inhibition” value was -19.2%.

As for `CCCNC(=O)N1[C@H](C#N)[C@H](c2ccc(-c3cccc(OC)c3)cc2)[C@@H]1CO`, the “activity change, negative = inhibition” value was -9.82%.

Regarding `O=S(=O)(NCC[C@H]1CC[C@H](NS(=O)(=O)c2ccccc2Cl)[C@H](CO)O1)c1ccc(Cl)cc1`, the “activity change, negative = inhibition” value was 12.1% [at 30 µM].

With `O=S(=O)(NCC[C@@H]1CC[C@@H](NS(=O)(=O)c2ccccc2Cl)[C@H](CO)O1)c1ccc(Cl)cc1`, the “activity change, negative = inhibition” value is 15.1%.

The values above are taken from PubChem BioAssay AID652057 (Broad Institute, 2013).
